Data on 6 compounds can be found in PubChem BioAssay (NCI).

Compounds without any hit were thinned out: in the full panel of roughly 83,000, 20% have a hit.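 Compound tested at a single concentration for 48 hours in 96-well plates; a percent growth value below 10 was scored as active.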 Active and inactive are the calls of the source.

This assay concerns HL-60(TB) leukemia. Put plainly: NCI-60 one-dose screen, 48 h (100 = growth as untreated, 0 = no growth, -100 = all killed). As to conditions: 10 µM unless noted.
As for `COc1ccc2c3nc4cc(C)c(C)cc4nc3n(CCN(C)C)c2c1`, the growth was -45.3% (active).
The result for `O=C(NNC(=S)NCCc1ccccc1)c1ccc(OCc2nc3ccc(Cl)cc3[nH]2)cc1` reads 88.9% (inactive); that for `COc1c(F)ccc(C(=O)Nc2ccc3nc(NC(=O)C4CCCN(S(=O)(=O)c5ccc(C(C)(C)C)cc5)C4)sc3c2)c1F` (stereo unspecified), 66.9% (inactive); that for `COc1cc(C2CC(c3cc(OC)c(OC)c(OC)c3)=NN2C(C)=O)ccc1OCc1ccc(F)cc1` (stereo unspecified), 37.3% (inactive).
With `COc1cc2oc(-c3cccc(C(=O)Nc4ccc(Cl)cc4)c3)cc(=O)c2c(OCCNC(=O)[C@@H](N)CCC(=O)O)c1OC`, the growth was 81.6% (inactive).
Take `CN(C)c1ccnc(CNCCSC2(c3ccccc3)c3ccccc3C=Cc3ccccc32)c1`: the growth is -42.8% (active).
